The results in this text go back to PubChem BioAssay AID1626 (SRMLSC, 2009).

Among all 220,000 compounds or so, about 2,000 (0.91%) were called active. Roughly 2% stayed inconclusive and do not appear here. These entries were drawn from the full list. Results with a measured potency or affinity are listed apart. A number with no mark means an inactive call. Rule as the data show it: inconclusive = inhibition above about 80% without an active follow-up result; inactive = below that; test concentration not stated here.

A short description of the assay: M. tuberculosis H37Rv growth inhibitors, H37Rv strain (AID 1626).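 Also: bacteria incubated seven days before Alamar blue readout; 0% = bacteria only wells and 100% = bacteria with antibiotic wells.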 To be noted: active compounds read high, concentration not given here.
For orientation: inhibition means the drop in the measured response relative to a control, in per cent. Turning to `O=C(OCc1ccccc1)C1=NNC2C(=O)N(Cc3ccccc3)C(=O)C12` (centres undefined), the inhibition is 8.28%.
`COCCn1c(SCC(=O)N2CC(=O)Nc3ccccc32)nc2ccccc2c1=O`: the inhibition was 14.5%.
For the compound `CCc1ccc(-c2cc(C(F)(F)F)n3nc(C(=O)Nc4c(C)nn(Cc5ccccc5Cl)c4C)cc3n2)s1`, the inhibition is -4.86%.
Regarding `CCc1ccc(-c2cc(C(F)(F)F)n3nc(C(=O)Nc4c(C)nn(Cc5ccccc5C)c4C)cc3n2)s1`, the inhibition is 2.87%.
With `O=S(=O)(Nc1ccc(C(F)(F)F)cc1)c1cnc[nH]1`, the inhibition is -0.2%.
As for `CCOC(=O)C(C(=O)OCC)N(C#N)c1nc(C)cc(C)n1`, the figure is -14%; as for `CCOC(=O)CNC(=O)CSc1nnc(-c2cccc(C)c2)n1-c1ccc(OC)cc1`, 3.71%.
Turning to `CCOC(=O)CNC(=O)CSc1nnc(-c2ccccc2)c(-c2ccccc2)n1`, the inhibition was -8.15%.
As to `CCOC(=O)CNC(=O)CSc1nnc(SCC(=O)NCC(=O)OCC)s1`, the inhibition is -11.7%.
Regarding `CCOC(=O)CSc1nc(-c2ccc(OC)cc2)ns1`, the inhibition was 57.1%.
Take `Cc1cccc(-c2nsc(SCC(=O)c3ccc(Cl)cc3)n2)c1`: the inhibition is 94%.
Turning to `CCOC(=O)N1CCN(Cc2nc(-c3cccc(C)c3)no2)CC1`, the inhibition was -1.51%.
Under `Cc1cccc(-c2nsc(SCC(=O)Nc3nccs3)n2)c1` stands 10.4%; under `CCOC(=O)CSc1nc(-c2ccccc2)nc2ccccc12`, -6.27%; under `COc1ccc(C2=NOC(C(=O)N3CCN(c4ccccc4OC)CC3)C2)cc1` (centres undefined), 10.3%.
For the compound `COc1ccc(NC(=O)COC(=O)Cc2ccc(Br)cc2)cc1`, the inhibition was 15.8%.
As for `Cn1c2ccccc2c(=O)c2c(=O)n(Cc3ccco3)c(-c3ccc(C(C)(C)C)cc3)nc21`, the figure is 50.6%; as for `Cc1c(F)cccc1NC(=O)CCC(=O)O`, 0.24%; as for `O=C(c1cnc2sccn2c1=O)N1CCCc2ccccc21`, 0.62%.
Take `CNC(=O)CSCCn1c(SCC(=O)NC)nc2ccccc2c1=O`: the inhibition was -1.73%.
`CC(=O)c1cccc(NC(=O)C(C)OC(=O)CNC(=O)c2ccc(C)s2)c1` (centres undefined): the inhibition is -1.06%.
With `Clc1ccc(CSc2ncn[nH]2)cc1`, the inhibition was 74.3%.
Regarding `O=C(O)c1ccc(CSc2ncn[nH]2)cc1`, the inhibition was -5.36%.
`Cc1ccc(C)c(N(C)S(=O)(=O)c2cccc3nsnc23)c1`: the inhibition is -5.61%.
As for `COc1cccc(NC(=S)N(Cc2ccccn2)Cc2ccccc2Cl)c1`, the figure is 8.54%; as for `CCn1c(=O)cc(NC2=NCC(C)CN2c2cccc(Cl)c2)n(C)c1=O` (centres undefined), -2.51%.
Turning to `CCCCc1ccc(NC(=O)COc2ccc(C(=O)Nc3ccccc3C)cc2)cc1`, the inhibition is 73.6%.
For the compound `Cc1ccc(OCC(=O)Nc2ccccc2F)cc1C`, the inhibition is 2.33%.
For the compound `O=C(N/N=C/c1ccccc1C(F)(F)F)c1ccc(O)cc1`, the inhibition was -4.67%.
Consider `CCOc1ccc(/C=C/C2=NNC(=O)CC2)cc1`, for which the inhibition was -3.64%.
Take `CCCn1c(N2CCC(Cc3ccccc3)CC2)nc2c1c(=O)[nH]c(=O)n2C`: the inhibition was 12.4%.
As to `CCCCn1c(N2CCC(Cc3ccccc3)CC2)nc2c1c(=O)[nH]c(=O)n2C`, the inhibition was 46.5%.
On to `Oc1c(Br)cc(Cl)cc1C=Nc1ccc(N2CCOCC2)cc1`, for which the inhibition was 7.51%.
Regarding `O=S(=O)(CCn1cccc1)CCn1cccc1`, the inhibition was 8.4%.
`COc1cc(/C=N/NC(=O)c2c(-c3ccccc3)noc2C)cc(OC)c1OC`: the inhibition was -3.6%.
On to `COc1ccc(CNC(=O)COC(=O)CCc2nc3ccccc3c(=O)[nH]2)cc1`, for which the inhibition was 5.36%.
For `CN1C[C@@H]2C(c3ccc(C(F)(F)F)cc3)C3(c4ccccc4)CC2(C3)[C@H]1c1ccccc1` (some centres undefined), the inhibition is 2.02%.
Regarding `FC(F)(F)c1ccc(C2[C@H]3CN(CC4CCCCC4)[C@H](c4ccccc4)C34CC2(c2cccnc2)C4)cc1` (some centres undefined), the inhibition was 19.8%.
Take `FC(F)(F)c1ccc(CN2C[C@@H]3C(c4ccc(C(F)(F)F)cc4)C4(c5cccnc5)CC3(C4)[C@H]2c2ccccc2)cc1` (some centres undefined): the inhibition was 9.04%.
As to `CN1C[C@@H]2C(c3ccccc3)C3(c4cccnc4)CC2(C3)[C@H]1c1ccccc1` (some centres undefined), the inhibition was 1.01%.
Turning to `c1ccc(C2[C@H]3CN(CC4CCCCC4)[C@H](c4ccccc4)C34CC2(c2ccccc2)C4)cc1` (some centres undefined), the inhibition is 6.4%.
In the case of `FC(F)(F)c1ccc(CN2C[C@@H]3C(c4ccc(Cl)nc4)C4(c5ccccc5)CC3(C4)[C@H]2c2ccccc2)cc1` (some centres undefined), the inhibition is 7.77%.
As for `CCOC(=O)Cn1nc(C)n(-c2ccc(C(C)C)cc2)c1=O`, the figure is 1.38%; as for `CCCc1nc2c(sc3nc4c(cc32)COC(C)(C)C4)c(=O)n1CCN(C)C`, -6.58%.
With `Cc1ccccc1Nc1c(-c2ccc(N3CCOCC3)cc2)nc2cnccn12`, the inhibition was -3.6%.
For the compound `CC(C)C[C@H](CO)Nc1nc(Nc2cccc(Cl)c2)c2ncn(C(C)C)c2n1`, the inhibition was 28.8%.
With `CC[C@H](CO)Nc1nc(Nc2cccc(Cl)c2)c2ncn(C(C)C)c2n1`, the inhibition was 15.3%.
`CCN(CC)S(=O)(=O)c1cccc(C(=O)N[C@H](C(=O)NCc2ccc(Cl)cc2)C(C)C)c1`: the inhibition is 6.08%.
Regarding `COc1cc(C(=O)NCC(C)C)c([N+](=O)[O-])cc1OC`, the inhibition is 3.27%.
With `CCCCOc1ccc(Br)cc1CSC(=N)N`, the inhibition is 2.99%.
Regarding `CCCOc1ccc(Br)cc1CSC(=N)N`, the inhibition was -1.31%.
Regarding `N#CCCN(CCC#N)S(=O)(=O)c1ccc(C(=O)Nc2nnc(C3=COCCO3)o2)cc1`, the inhibition was -6.19%.
As to `CC(=O)Nc1nnc(C2=COCCO2)o1`, the inhibition was 0.04%.
`O=C(Nc1nnc(C2=COCCO2)o1)c1ccc(S(=O)(=O)N2CCOCC2)cc1`: the inhibition is 7.6%.
Turning to `O=C(NCc1ccccc1)c1ccc2c(c1)OCCO2`, the inhibition is -7.22%.
On to `CCCC(=O)Nc1nnc(-c2ccc3c(c2)OCCO3)o1`, for which the inhibition is 57.4%.
Regarding `O=C(Nc1nnc(C2=COCCO2)o1)c1ccc(S(=O)(=O)N2CCCC2)cc1`, the inhibition is -3.71%.
Under `CCCCC(=O)Nc1nnc(C2=COCCO2)o1` stands 2.42%; under `O=C(Nc1nnc(C2=COCCO2)o1)c1ccc(S(=O)(=O)N2CCCCC2)cc1`, 78.6%; under `Cc1ccc(/C=N/NC(=O)c2cccnc2)s1`, -7.82%.
In the case of `O=C(Nc1ccc(F)cc1)c1ccc(S(=O)(=O)N2CCOCC2)o1`, the inhibition is -14.1%.
As for `COC(C[C@@H](O)C[C@@H](O)COCc1ccccc1)OC`, the inhibition is -11.1%.
As for `Cn1c(SCC(=O)N2CCCc3ccccc32)nc2cccnc21`, the figure is 4.22%.
`O=C(Nc1nnc(-c2cccnc2)s1)c1cccs1`: the inhibition was -11.7%.
Under `CC(C)(Oc1ccc(Cl)cc1)C(=O)OCn1nnc2ccccc2c1=O` stands 62.5%; under `CC(=O)c1c(C(C)=O)c(C)n(-c2cccc([N+](=O)[O-])c2)c1C`, -7.09%; under `COc1ccc(-n2c(C)cc(C(=O)CCl)c2C)cc1`, -6.35%.
Take `Cc1cc(C)c(S(=O)(=O)N(C)CC(=O)NCc2ccccn2)c(C)c1`: the inhibition was -8.63%.
For `CCn1ccnc1CN(C)Cc1cn(C)nc1-c1ccccc1F`, the inhibition is -1.63%.
As to `COc1cccc(/C=N/n2c(SC)nnc2-c2ccccc2)c1OC`, the inhibition is -6.45%.
As for `Cc1ccc(CN(C(=O)Cc2cccs2)C(C(=O)NC2CCCC2)c2ccncc2)cc1` (centres undefined), the figure is 7.49%; as for `O=C(Nc1ccc(S(=O)(=O)Nc2ccc(Cl)cc2)cc1)C1CCCO1` (centres undefined), 5.71%.
As for `Cc1cc(C)cc(NC(=O)c2ccc(CNc3c(N4CCOCC4)c(=O)c3=O)cc2)c1`, the inhibition is 12.3%.
On to `O=C(NCc1ccc(Cl)cc1)c1ccc(CNc2c(N3CCCC3)c(=O)c2=O)cc1`, for which the inhibition was 4.26%.
Take `O=C(NCc1ccc(Cl)cc1)c1ccc(CNc2c(N3CCOCC3)c(=O)c2=O)cc1`: the inhibition was 87.6%.
Turning to `CC(=O)c1ccc(NC(=O)c2ccc(CNc3c(N4CCCC4)c(=O)c3=O)cc2)cc1`, the inhibition is 2.39%.
On to `COc1cc2c(cc1NC(=O)CSc1nnc(Cc3cccs3)n1Cc1ccco1)oc1ccccc12`, for which the inhibition was 7.99%.
On to `CC(C)c1ccc(NC(=O)Cn2cccc2C2=NC(c3ccccc3)CO2)cc1` (centres undefined), for which the inhibition was -2.83%.
As for `COc1ccc(C(CCN)Cc2ccccc2)cc1` (centres undefined), the inhibition was 1.28%.
Take `O=S1(=O)CCN(OCc2ccc(F)cc2Cl)CC1`: the inhibition was -5.47%.
With `CCOc1cc(C)nc(Oc2ccc(=O)[nH]n2)n1`, the inhibition was -1.8%.
Turning to `Cc1ccc(-c2csc(=Nc3cccnc3)n2CCCN2CCCC2=O)cc1C`, the inhibition is 8.37%.
Under `c1ccc2c(c1)[nH]c1cnccc12` stands -1.77%; under `Cc1ccc(C)c2c1[nH]c1ccccc12`, -8.26%.
In the case of `CC(C)CCNC1=CC(=O)CC(c2ccccc2)C1` (centres undefined), the inhibition is -3.24%.
Under `CNCCOc1ccccc1OC(C)C` stands 4.14%.
As for `O=C(O)c1ccc(C(=O)O)c(C(=O)c2ccccc2)c1`, the inhibition is 4.19%.
Take `Cc1nn(Cc2ccc(F)cc2Cl)c(C)c1[N+](=O)[O-]`: the inhibition was 5.81%.
As for `CCOc1ccc(-n2c(N)c(-c3nc4ccccc4n3C)c3nc4ccccc4nc32)cc1`, the inhibition was 70.5%.
With `Cc1nc2ccccc2n1CCc1ccccc1`, the inhibition was -7.4%.
As for `Cn1c(-c2sc(=S)n(-c3ccccc3)c2N)nc2ccccc21`, the inhibition is -12.8%.
For `N#Cc1c(N)n(CCc2ccc(F)cc2)c2nc3ccccc3nc12`, the inhibition is 7.97%.
On to `CCN(CC)C(=O)C1=C(C)NC(=O)NC1c1ccccc1F` (centres undefined), for which the inhibition was -2.9%.
As for `COc1ccc(NC(=O)C(C)N2c3cccc4cccc(c34)S2(=O)=O)cc1OC` (centres undefined), the inhibition is -6.4%.
